Inconclusive results are not listed. Where a call stands in place of a potency, no number is given. Active and inactive are the calls of the source. Calls come from the whole dose curve; as a rule, active = well fitted curve in the direction sought with a large enough effect; inconclusive = small, poorly fitted or top-dose-only effect, or another doubt; inactive = no such curve, though single readings can be large; an effect the other way counts as inactive or inconclusive.
Target: Rap guanine nucleotide exchange factor 4 (Homo sapiens) (UniProt Q8WZA2)
Assay: Confirmatory qHTS for agonist of cAMP-regulated guanine nucleotide exchange factor 4 (EPAC2) (AID 1645884);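 note: nucleotide exchange releases bodipy-GDP from Rap1 and this lowers its fluorescence; nearly all actives have a fitted effect of over 65% in size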
Settings: EPAC2 GEF activity, Rap1B-BODIPY-GDP fluorescence; series mostly up to 154 µM

Rap guanine nucleotide exchange factor 4 (Homo sapiens), sequence (Q8WZA2 whole entry, looked up): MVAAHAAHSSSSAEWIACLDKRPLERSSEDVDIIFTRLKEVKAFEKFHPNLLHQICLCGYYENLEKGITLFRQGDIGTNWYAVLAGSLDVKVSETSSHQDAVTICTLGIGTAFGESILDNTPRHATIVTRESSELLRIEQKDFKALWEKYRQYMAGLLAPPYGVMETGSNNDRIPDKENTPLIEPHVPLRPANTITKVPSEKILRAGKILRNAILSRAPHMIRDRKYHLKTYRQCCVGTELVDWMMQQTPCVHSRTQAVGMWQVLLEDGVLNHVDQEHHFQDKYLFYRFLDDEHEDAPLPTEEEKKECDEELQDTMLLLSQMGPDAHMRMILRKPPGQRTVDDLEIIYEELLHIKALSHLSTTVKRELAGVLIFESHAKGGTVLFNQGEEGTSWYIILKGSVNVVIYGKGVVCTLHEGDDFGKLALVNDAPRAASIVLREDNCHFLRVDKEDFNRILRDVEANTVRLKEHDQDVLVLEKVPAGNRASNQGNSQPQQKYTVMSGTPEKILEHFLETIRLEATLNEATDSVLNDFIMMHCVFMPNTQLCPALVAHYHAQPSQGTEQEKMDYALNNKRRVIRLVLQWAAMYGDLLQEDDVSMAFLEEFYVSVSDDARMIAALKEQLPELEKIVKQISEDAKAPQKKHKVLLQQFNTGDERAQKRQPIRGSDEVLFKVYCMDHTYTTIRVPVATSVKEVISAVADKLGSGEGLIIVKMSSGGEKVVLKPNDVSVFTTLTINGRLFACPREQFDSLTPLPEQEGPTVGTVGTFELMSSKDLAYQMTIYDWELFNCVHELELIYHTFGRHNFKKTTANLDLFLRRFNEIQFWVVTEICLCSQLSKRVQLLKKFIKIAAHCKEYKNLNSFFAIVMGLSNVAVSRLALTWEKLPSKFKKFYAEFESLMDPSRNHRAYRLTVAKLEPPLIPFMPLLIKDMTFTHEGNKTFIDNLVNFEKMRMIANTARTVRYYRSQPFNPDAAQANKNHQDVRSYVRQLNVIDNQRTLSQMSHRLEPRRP

| Compound | Potency | activation |
| --- | --- | --- |
| O=C(Nc1ccccc1C(=O)O)c1cccc(NC(=O)c2ccc(Br)o2)c1 | inactive | – |
| Cc1ccn2c(=O)nc(SCC(=O)Nc3ccc4c(c3)OCO4)nc2c1 | inactive | – |
| CCOc1cc(-c2ccc(OC(=O)c3ccccc3)c(OC)c2)cc(=O)c2c(C)oc(C)c12 | inactive | – |
| O=C(O)c1ccn2c(C(=O)c3ccc(Cl)cc3)c(-c3ccccc3)cc2c1 | inactive | – |
| Cc1cc(C)c(S(=O)(=O)c2ccccc2)c(OC(=O)c2c(F)cccc2F)n1 | – | -4.73% [at 17.1 µM, percent relative to cAMP agonist control] (inactive) |
| CCc1ccc(/C=C2\SC(=S)N(CCCC(=O)Nc3ccccc3C(=O)O)C2=O)cc1 | – | 7.93% [at 17.1 µM, percent relative to cAMP agonist control] (inactive) |
| Cc1ccc(NC(=O)CC2S/C(=N/N=C3\CCCc4ccccc43)NC2=O)cc1 (stereo not given) | – | 0% [at 17.1 µM, percent relative to cAMP agonist control] (inactive) |
| Cc1ccc(Nc2c(-c3ccccn3)nc3cccc(C)n23)cc1 | inactive | – |
| COc1ccccc1-c1nnc(SCC(=O)c2ccc(C3CCCCC3)cc2)n1Cc1ccco1 | inactive | – |
| O=C(O)c1ccc(/C=N/NC(=O)c2cc(-c3ccc4c5c(cccc35)CC4)n[nH]2)cc1 | inactive | – |
| O=C(CSc1nc(O)cc(=O)n1-c1ccccc1)Nc1ccc2c3c(cccc13)CC2 | – | 0% [at 17.1 µM, percent relative to cAMP agonist control] (inactive) |
| Oc1ccc(NCc2cccc(OCc3ccccc3)c2)cc1 | inactive | – |
| C#Cc1ccc([C@@H]2C=C(C(=O)OCC=C)O[C@H](OCc3ccc(CO)cc3)C2)cc1 | – | -0.524% [at 17.1 µM, percent relative to cAMP agonist control] (inactive) |
| COCCN1C(=O)c2[nH]nc(-c3ccccc3O)c2C1c1ccc(Cl)c(Cl)c1 (stereo not given) | inactive | – |
| CC(C)Nc1nc(NC(C)C)nc(OCCOC(=O)c2ccccc2)n1 | inactive | – |
| CC(C)CNc1ncnc2onc(-c3ccc(Cl)cc3)c12 | inactive | – |
| COc1ccc(OC)c(NC(=O)C2(C)CCN2CCc2ccccc2)c1 (stereo not given) | inactive | – |
| Oc1ccc2ccccc2c1/C=N/c1nc2c(s1)CCCC2 | inactive | – |
| CCc1ccc2c(c1)NC(=O)C2(C)Cc1ccc(F)cc1 (stereo not given) | – | 12.7% [at 17.1 µM, percent relative to cAMP agonist control] (inactive) |
| ON=C(c1ccccc1)c1ccc2c3c(cccc13)CC2 | inactive | – |
| Cc1ccc(C)c(OC(C)C(=O)Nc2ccc(S(=O)(=O)Nc3nccs3)cc2)c1 (stereo not given) | inactive | – |
| CC(=O)C(=Cc1ccc(Cl)cc1)C(=O)c1ccccc1 | inactive | – |
| Oc1ccc(Cc2ccc(Cl)cc2)c(O)c1 | – | 7.91% [at 17.1 µM, percent relative to cAMP agonist control] (inactive) |
| CCOc1cc(CNc2ccc(O)cc2)cc(Cl)c1OCc1ccccc1 | inactive | – |
| COc1ccc(Nc2cc(C(=O)NCCCN3CCN(c4ccccc4F)CC3)c3ccccc3n2)c(OC)c1 | inactive | – |

Target: Rap guanine nucleotide exchange factor 4 (Homo sapiens) (UniProt Q8WZA2)
Assay: Confirmatory qHTS for antagonist of cAMP-regulated guanine nucleotide exchange factor 4 (EPAC2) (AID 1645885); note: nearly all actives have a fitted effect of over 25% in size; note: potency is the fitted concentration of half-maximal effect
Settings: EPAC2 Rap1B-BODIPY-GDP exchange fluorescence, biochemical; series mostly up to 12.7 µM

| Compound | Potency | outcome |
| --- | --- | --- |
| COc1cn(-c2ccccc2)nc1C(=O)Nc1ccc(C)cc1Cl | 95.3 µM (active) | – |
| Cc1cccc(Nc2nnc(SC/C(O)=C(\C#N)c3nc4ccccc4[nH]3)s2)c1 | inactive | – |
| COc1ccc(-n2c(NC(=O)c3ccco3)c(C#N)c3nc4ccccc4nc32)cc1 | inactive | – |
| COc1ccc(OC)c(CNC(=O)CCCc2cn(C)c3ccccc23)c1 | inactive | – |
| N#CCCN(CCC#N)S(=O)(=O)c1ccc(C(=O)Nc2nnc(C3=COCCO3)o2)cc1 | inactive | – |
| O=C1C(Cl)=C(NCCc2ccccc2)C(=O)c2ccccc21 | inactive | – |
| CN(CCOc1ccc(Br)cc1)C(=O)CNC(=O)c1ccc2ccccc2c1 | inactive | – |
| Oc1c(Br)cc(Br)cc1CNc1cccc2cccnc12 | 26.9 µM (active) | – |
| Cc1ccc(-c2nc3c(c(=O)[nH]c(=O)n3Cc3ccccc3)n2C)o1 | inactive | – |
| O=C(Nc1c(-c2ccc3c(c2)OCO3)[nH][nH]c1=O)c1ccccc1 | inactive | – |
| Cc1cccc(Cn2c(COc3ccccc3)nc3ccccc32)c1 | inactive | – |
| Cc1ccc(C)c(N2CCN(C(=O)c3ccc4c(=O)n5c(nc4c3)CCCCC5)CC2)c1 | inactive | – |
| CCN(CCCNC(=O)c1cc2cc3ccc(OC)cc3nc2s1)c1cccc(C)c1 | inactive | – |
| CCc1nc(Oc2cccc(F)c2)c2oc3ccccc3c2n1 | inactive | – |
| CC(c1nc2ccccc2n1Cc1ccccc1)n1c(-c2cnccn2)nc2ccccc21 (stereo not given) | inactive | – |
| O=C(Nc1ccccc1C(=O)O)c1cccc(NC(=O)c2ccc(Br)o2)c1 | inactive | – |
| Cc1ccn2c(=O)nc(SCC(=O)Nc3ccc4c(c3)OCO4)nc2c1 | inactive | – |
| CCOc1cc(-c2ccc(OC(=O)c3ccccc3)c(OC)c2)cc(=O)c2c(C)oc(C)c12 | – | inactive [at 12.7 µM] |
| O=C(O)c1ccn2c(C(=O)c3ccc(Cl)cc3)c(-c3ccccc3)cc2c1 | inactive | – |
| Cc1cc(C)c(S(=O)(=O)c2ccccc2)c(OC(=O)c2c(F)cccc2F)n1 | inactive | – |

| Compound | Potency | outcome |
| --- | --- | --- |
| CCc1ccc(/C=C2\SC(=S)N(CCCC(=O)Nc3ccccc3C(=O)O)C2=O)cc1 | inactive | – |
| Cc1ccc(NC(=O)CC2S/C(=N/N=C3\CCCc4ccccc43)NC2=O)cc1 (stereo not given) | inactive | – |
| Cc1ccc(Nc2c(-c3ccccn3)nc3cccc(C)n23)cc1 | inactive | – |
| COc1ccccc1-c1nnc(SCC(=O)c2ccc(C3CCCCC3)cc2)n1Cc1ccco1 | inactive | – |
| O=C(O)c1ccc(/C=N/NC(=O)c2cc(-c3ccc4c5c(cccc35)CC4)n[nH]2)cc1 | inactive | – |
| O=C(CSc1nc(O)cc(=O)n1-c1ccccc1)Nc1ccc2c3c(cccc13)CC2 | inactive | – |
| Oc1ccc(NCc2cccc(OCc3ccccc3)c2)cc1 | inactive | – |
| C#Cc1ccc([C@@H]2C=C(C(=O)OCC=C)O[C@H](OCc3ccc(CO)cc3)C2)cc1 | inactive | – |
| COCCN1C(=O)c2[nH]nc(-c3ccccc3O)c2C1c1ccc(Cl)c(Cl)c1 (stereo not given) | inactive | – |
| CC(C)Nc1nc(NC(C)C)nc(OCCOC(=O)c2ccccc2)n1 | inactive | – |
| CC(C)CNc1ncnc2onc(-c3ccc(Cl)cc3)c12 | inactive | – |
| COc1ccc(OC)c(NC(=O)C2(C)CCN2CCc2ccccc2)c1 (stereo not given) | 42.6 µM (active) | – |
| Oc1ccc2ccccc2c1/C=N/c1nc2c(s1)CCCC2 | inactive | – |
| CCc1ccc2c(c1)NC(=O)C2(C)Cc1ccc(F)cc1 (stereo not given) | inactive | – |
| ON=C(c1ccccc1)c1ccc2c3c(cccc13)CC2 | inactive | – |
| Cc1ccc(C)c(OC(C)C(=O)Nc2ccc(S(=O)(=O)Nc3nccs3)cc2)c1 (stereo not given) | 33.8 µM (active) | – |
| CC(=O)C(=Cc1ccc(Cl)cc1)C(=O)c1ccccc1 | inactive | – |
| Oc1ccc(Cc2ccc(Cl)cc2)c(O)c1 | inactive | – |
| CCOc1cc(CNc2ccc(O)cc2)cc(Cl)c1OCc1ccccc1 | inactive | – |
| COc1ccc(Nc2cc(C(=O)NCCCN3CCN(c4ccccc4F)CC3)c3ccccc3n2)c(OC)c1 | inactive | – |
